# Measurements taken from ChEMBL document CHEMBL3988442, “University of Dundee, Small-Polar-MMV Screening Library” (2021).
# For some assays here: Entries with a potency or affinity are not part of this list.
# Tests used:
# Design in all cases: scale not given: direction of the effect not stated beside the values
# [1] = biological target: Protein translocase subunit SecA (Escherichia coli (strain K12)) (UniProt P10408); assay: Assay to Identify E. coli SecA ATPase Inhibitors; assay type: functional; conditions: 30 µM
# [2] = biological target: T1, Ubiquitin-activating enzyme e1, putative (Leishmania donovani (strain BPK282A1)) (UniProt E9BSI1); assay: Leishmania donovani Ubiquitin Activating Enzyme (LdE1); assay type: functional; conditions: 30 µM
# T1 sequence (whole entry): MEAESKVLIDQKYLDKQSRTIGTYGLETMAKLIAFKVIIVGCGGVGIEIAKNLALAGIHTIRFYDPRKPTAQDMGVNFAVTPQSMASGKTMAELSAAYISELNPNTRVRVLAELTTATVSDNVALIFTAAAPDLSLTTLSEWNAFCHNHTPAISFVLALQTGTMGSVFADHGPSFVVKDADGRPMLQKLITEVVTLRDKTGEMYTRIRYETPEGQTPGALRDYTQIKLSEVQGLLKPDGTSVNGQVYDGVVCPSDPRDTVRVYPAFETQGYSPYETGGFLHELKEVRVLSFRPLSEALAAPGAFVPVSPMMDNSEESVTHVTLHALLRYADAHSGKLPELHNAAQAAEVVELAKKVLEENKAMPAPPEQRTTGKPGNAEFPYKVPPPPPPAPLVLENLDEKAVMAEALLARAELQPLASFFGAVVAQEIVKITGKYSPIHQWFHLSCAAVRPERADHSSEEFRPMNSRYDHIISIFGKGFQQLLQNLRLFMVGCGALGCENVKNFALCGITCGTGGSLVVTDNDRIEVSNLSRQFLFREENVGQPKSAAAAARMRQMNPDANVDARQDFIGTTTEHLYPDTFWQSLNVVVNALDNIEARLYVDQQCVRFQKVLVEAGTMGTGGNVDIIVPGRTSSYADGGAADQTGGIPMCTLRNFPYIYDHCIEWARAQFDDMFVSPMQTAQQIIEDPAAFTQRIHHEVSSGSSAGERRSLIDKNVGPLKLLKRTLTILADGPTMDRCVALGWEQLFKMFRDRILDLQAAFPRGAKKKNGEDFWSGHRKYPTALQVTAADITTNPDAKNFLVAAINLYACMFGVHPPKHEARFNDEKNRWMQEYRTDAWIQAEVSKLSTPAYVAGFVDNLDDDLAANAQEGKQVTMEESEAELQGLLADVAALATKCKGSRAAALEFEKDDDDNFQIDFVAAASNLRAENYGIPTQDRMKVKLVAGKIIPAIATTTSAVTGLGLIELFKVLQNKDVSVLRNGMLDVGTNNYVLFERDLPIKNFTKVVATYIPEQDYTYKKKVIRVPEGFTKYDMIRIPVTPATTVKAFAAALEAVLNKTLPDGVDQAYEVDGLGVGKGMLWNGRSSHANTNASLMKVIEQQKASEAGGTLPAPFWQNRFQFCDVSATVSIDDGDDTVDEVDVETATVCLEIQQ
# [3] = biological target: AMP-activated protein kinase, AMPK (Homo sapiens) (UniProt P54646+O43741+P54619+Q9UGJ0+Q9Y478+Q13131+Q9UGI9); assay: AMP-dependent Kinase enzyme assay. An in vitro enzyme assay that detects ADP turnover that is directly proportional to AMPK activity. This uses naive AMPK that is activated during the assay with MK-8722; assay type: functional; conditions: 30 µM
# [4] = biological target: Sialic acid-binding Ig-like lectin 9 (Homo sapiens) (UniProt Q9Y336); assay: Hs-Siglec9 ALPHAscreen SOP 20170721; conditions: 10 µM
# Trypanosoma cruzi = assay: Trypanosoma cruzi phosphomannomutase and mannose-1-phosphate guanylyltransferase assay; assay type: functional; conditions: 10 µM
# [5] = biological target: T2, Arginase-2, mitochondrial (Homo sapiens) (UniProt P78540); assay: in vitro enzyme assay to detect the production of urea directly proportional to the activity of Arginase II; assay type: functional; conditions: 33.3 µM; further: in the data most compounds retested in dose-response had high values
# T2 sequence (whole entry): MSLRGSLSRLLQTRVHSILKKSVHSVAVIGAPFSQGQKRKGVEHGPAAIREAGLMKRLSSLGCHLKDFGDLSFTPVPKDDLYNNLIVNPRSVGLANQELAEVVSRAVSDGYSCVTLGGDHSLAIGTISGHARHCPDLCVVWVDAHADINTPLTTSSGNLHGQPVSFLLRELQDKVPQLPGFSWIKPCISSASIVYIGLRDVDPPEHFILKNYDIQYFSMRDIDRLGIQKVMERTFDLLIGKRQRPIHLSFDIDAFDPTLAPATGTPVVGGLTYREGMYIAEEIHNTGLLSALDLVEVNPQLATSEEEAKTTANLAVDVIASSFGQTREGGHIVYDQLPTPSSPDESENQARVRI
# [6] = biological target: T3, Proteasome subunit beta (Trypanosoma cruzi) (UniProt O96673); assay: Trypanosoma cruzi proteasome chymotrypsin-like activity (TcProtChymo) assay.; further: in the data most compounds retested in dose-response had high values; assay type: functional; conditions: 9.37 µM
# T3 sequence (whole entry): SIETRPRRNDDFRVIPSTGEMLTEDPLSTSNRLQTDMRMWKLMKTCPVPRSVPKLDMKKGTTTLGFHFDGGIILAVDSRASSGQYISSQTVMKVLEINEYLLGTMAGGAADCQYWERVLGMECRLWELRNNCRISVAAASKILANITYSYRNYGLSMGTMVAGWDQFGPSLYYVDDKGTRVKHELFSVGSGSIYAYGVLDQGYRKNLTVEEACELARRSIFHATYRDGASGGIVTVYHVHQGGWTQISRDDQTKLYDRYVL
# Homo sapiens = species on record: Homo sapiens; assay: To identify inhibition of the IFN signalling (Jak-Stat) pathway via expression of an eGFP reporter gene under the control of an IFN-stimulated response element (ISRE) containing MxA promoter.; assay type: functional; conditions: 30 µM
# [7] = biological target: T4, Tyrosyl-tRNA synthetase, putative (Trypanosoma cruzi (strain CL Brener)) (UniProt Q4DSP6); assay: Trypanosoma cruzi tyrosyl tRNA synthetase (TcYRS) _High Tyrosine SOP; assay type: functional; conditions: 30 µM; further: in the data most compounds retested in dose-response had high values
# T4 sequence (whole entry): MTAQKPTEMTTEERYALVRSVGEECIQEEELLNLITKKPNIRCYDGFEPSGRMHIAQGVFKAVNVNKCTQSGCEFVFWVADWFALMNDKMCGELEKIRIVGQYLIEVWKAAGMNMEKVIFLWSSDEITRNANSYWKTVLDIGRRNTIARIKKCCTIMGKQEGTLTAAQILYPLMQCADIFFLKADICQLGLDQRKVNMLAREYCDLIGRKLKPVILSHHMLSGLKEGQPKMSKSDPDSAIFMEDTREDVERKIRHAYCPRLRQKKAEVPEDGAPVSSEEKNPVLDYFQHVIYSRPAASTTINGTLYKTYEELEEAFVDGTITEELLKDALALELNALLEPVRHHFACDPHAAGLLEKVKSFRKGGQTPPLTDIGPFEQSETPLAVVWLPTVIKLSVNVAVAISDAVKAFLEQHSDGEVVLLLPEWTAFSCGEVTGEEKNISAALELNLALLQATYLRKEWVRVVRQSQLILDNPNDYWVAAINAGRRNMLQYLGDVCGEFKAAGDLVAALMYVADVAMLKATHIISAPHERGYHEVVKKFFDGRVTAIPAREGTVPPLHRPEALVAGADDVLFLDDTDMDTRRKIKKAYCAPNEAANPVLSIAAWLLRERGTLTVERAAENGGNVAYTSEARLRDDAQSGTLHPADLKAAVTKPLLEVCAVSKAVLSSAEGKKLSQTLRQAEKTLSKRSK
# [8] = biological target: T4, Tyrosyl-tRNA synthetase, putative (Trypanosoma cruzi (strain CL Brener)); assay: Trypanosoma cruzi tyrosyl tRNA synthetase (TcYRS) SOP; assay type: functional; conditions: 30 µM
# [9] = biological target: Chromo domain-containing protein 1 (Saccharomyces cerevisiae (strain ATCC 204508 / S288c) (Baker's yeast)) (UniProt P32657); assay: ScCHD-1 Enzyme Inhibition Assay; assay type: functional; conditions: 30 µM; further: in the data most compounds retested in dose-response had high values
# Chain of Chromo domain-containing protein 1 (Saccharomyces cerevisiae (strain ATCC 204508 / S288c) (Baker's yeast)) (P32657 whole entry, the tested form may be a part): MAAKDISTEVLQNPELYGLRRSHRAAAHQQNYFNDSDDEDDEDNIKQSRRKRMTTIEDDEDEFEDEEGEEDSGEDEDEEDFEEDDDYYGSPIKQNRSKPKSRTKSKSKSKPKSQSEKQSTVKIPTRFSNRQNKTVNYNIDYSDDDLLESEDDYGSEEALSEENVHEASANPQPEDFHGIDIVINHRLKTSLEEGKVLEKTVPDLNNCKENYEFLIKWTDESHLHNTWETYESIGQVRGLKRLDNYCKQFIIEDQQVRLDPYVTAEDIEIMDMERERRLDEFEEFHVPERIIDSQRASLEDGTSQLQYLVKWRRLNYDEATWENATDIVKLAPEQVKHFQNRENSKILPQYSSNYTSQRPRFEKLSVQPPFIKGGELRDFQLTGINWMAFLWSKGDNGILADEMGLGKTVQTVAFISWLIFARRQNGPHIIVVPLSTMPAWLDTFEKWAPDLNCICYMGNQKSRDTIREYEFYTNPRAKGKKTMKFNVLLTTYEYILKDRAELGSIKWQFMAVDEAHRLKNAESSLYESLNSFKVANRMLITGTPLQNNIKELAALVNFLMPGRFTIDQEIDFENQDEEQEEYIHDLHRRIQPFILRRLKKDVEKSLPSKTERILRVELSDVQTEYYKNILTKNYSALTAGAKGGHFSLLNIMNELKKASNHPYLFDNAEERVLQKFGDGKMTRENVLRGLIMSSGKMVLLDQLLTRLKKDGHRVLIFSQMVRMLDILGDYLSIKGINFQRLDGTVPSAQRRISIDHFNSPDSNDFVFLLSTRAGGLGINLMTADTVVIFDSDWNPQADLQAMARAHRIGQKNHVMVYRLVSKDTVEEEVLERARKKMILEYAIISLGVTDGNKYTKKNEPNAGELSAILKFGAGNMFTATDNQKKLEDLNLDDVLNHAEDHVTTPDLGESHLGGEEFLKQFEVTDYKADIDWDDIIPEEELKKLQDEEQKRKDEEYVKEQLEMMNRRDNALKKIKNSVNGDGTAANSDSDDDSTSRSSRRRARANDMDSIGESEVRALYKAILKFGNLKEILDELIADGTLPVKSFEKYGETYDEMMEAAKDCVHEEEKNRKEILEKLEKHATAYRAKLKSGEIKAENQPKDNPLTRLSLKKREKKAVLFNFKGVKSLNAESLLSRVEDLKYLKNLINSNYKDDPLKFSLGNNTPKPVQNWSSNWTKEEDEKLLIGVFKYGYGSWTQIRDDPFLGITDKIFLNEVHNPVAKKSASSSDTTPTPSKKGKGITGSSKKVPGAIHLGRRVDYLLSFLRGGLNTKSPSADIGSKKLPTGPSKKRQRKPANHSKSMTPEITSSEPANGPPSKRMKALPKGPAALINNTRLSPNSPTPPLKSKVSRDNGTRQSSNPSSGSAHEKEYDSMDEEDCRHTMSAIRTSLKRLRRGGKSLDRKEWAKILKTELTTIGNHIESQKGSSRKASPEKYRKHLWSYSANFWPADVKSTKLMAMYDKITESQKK
# Chain of Protein translocase subunit SecA (Escherichia coli (strain K12)) (P10408 whole entry): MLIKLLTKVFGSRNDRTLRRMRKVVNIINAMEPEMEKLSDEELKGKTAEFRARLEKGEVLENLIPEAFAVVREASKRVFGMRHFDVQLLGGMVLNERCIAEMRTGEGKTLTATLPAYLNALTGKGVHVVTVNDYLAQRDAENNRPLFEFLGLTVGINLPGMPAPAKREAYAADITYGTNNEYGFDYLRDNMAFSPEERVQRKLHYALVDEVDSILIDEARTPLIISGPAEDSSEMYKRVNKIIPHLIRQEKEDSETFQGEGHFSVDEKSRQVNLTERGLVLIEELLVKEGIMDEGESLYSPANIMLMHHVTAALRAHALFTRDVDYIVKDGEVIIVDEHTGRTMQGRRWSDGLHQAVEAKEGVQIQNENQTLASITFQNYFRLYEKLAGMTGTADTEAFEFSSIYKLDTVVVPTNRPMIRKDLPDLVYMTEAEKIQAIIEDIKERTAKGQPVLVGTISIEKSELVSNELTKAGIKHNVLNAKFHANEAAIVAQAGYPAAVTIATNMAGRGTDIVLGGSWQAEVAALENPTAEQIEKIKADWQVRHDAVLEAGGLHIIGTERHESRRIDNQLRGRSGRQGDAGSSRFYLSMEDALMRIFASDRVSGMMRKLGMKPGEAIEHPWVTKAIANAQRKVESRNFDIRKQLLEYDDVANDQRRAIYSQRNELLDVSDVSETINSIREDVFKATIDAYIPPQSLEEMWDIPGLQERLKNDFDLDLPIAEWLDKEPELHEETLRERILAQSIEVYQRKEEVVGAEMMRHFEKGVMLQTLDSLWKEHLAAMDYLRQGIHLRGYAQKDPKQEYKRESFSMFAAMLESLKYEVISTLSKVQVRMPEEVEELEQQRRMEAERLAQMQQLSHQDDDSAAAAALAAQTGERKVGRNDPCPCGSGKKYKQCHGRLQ
# Chain of Sialic acid-binding Ig-like lectin 9 (Homo sapiens) (Q9Y336 whole entry): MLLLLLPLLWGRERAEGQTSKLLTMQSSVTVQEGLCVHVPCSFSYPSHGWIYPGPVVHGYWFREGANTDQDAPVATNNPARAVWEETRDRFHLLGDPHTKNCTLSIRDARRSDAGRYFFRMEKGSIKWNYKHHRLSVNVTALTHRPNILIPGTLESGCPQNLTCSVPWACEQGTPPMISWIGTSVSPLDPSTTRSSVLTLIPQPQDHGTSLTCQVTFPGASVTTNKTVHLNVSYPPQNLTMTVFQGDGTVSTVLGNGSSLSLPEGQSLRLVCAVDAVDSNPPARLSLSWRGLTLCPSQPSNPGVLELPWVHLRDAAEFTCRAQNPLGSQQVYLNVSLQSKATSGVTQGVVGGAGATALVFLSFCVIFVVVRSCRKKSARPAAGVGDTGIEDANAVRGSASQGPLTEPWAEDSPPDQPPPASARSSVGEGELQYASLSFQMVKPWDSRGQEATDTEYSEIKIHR
Structure (SMILES),Percent Effect [1],Percent Effect [2],Percent Effect [3],Percent Effect [4],Percent Effect (Trypanosoma cruzi),Percent Effect [5],Percent Effect [6],Percent Effect (Homo sapiens),Percent Effect [7],Percent Effect [8],Percent Effect [9]
CN(C)C(=O)Cc1nc(CN2CCn3c(nnc3C3CC3)C2)cs1,-3.93%,16.2%,2.91%,3.53%,2.14%,-2.4%,10.8%,7.25%,5.94%,15.8%,-2.27%
Cc1cc(CN2CCN(C(=O)NCc3nc(C)cs3)CC2)on1,-3.26%,23.7%,-8.55%,-8.19%,-4.95%,0%,12.9%,-12.4%,5.42%,13.6%,-3.29%
COc1ccccc1Oc1ncccc1CNC(=O)C(C)N1CCCC1 (configuration not stated),-3.48%,12.5%,-6.43%,29.1%,3.4%,50.3%,11.8%,-6.43%,4.21%,12.8%,-9.98%
CCn1cc(NC(=O)C2CCN(Cc3noc(C(C)C)n3)CC2)cn1,-2.1%,8.86%,0.341%,3.03%,-1.74%,-0.645%,10.3%,8.77%,9.38%,22.8%,-19.2%
Cc1nc(CN2CCCC(N(C)CCc3ccncc3)C2)no1 (configuration not stated),0.743%,18.9%,-12.8%,-5.86%,-2.51%,6.84%,10.4%,24.3%,0%,13.4%,0.929%
Cc1ccc(-c2csc(N)c2C#N)cc1,-0.493%,6.67%,-1.04%,11.3%,-3.34%,-4.05%,13.1%,28%,-6.35%,-12.8%,2.72%
CN1CC(C(=O)NC(C)(C)C)CC1=O (configuration not stated),-3.04%,-5.48%,-0.441%,-0.584%,-0.595%,-3.59%,3%,-7.57%,2.08%,8.64%,6.01%
CC(=O)N1CCN(CC2CCOc3ccccc3C2)CC1 (configuration not stated),-5.96%,-1.39%,-8.25%,5.04%,-5.34%,0.883%,14.6%,-1.92%,1.05%,-7.69%,-1.42%
CCn1nccc1CNC(=O)C(C)n1cc2c(n1)c(C)nn2C (configuration not stated),-5.47%,20%,-7.37%,0.228%,0.197%,-11.4%,10.5%,2.05%,5.29%,12.8%,-12.4%
Cc1nc(CN2CCc3ncnc(C)c3CC2)cs1,-4.35%,0%,0.161%,1.66%,4.99%,3.5%,10.3%,-27.4%,2.16%,7.69%,4.23%
Cc1noc(C)c1CN(C)CC1CCCN1c1cccnn1 (configuration not stated),-3.03%,13%,1.18%,-2.33%,0.0979%,0.21%,11.7%,11.2%,6.67%,18.8%,-25.9%
CCN(CC)Cc1cn2c(n1)CN(C(=O)c1cc(C)on1)CC2,-2.81%,16.2%,5.86%,-5.08%,-4.01%,9.24%,23.2%,-1.45%,2.16%,10.3%,-0.746%
Cc1cnn(CC2CN(Cc3cccc(C(=O)N(C)C)c3)CCO2)c1 (configuration not stated),-2.21%,23.4%,-1.81%,0.495%,3.56%,-7.83%,14.7%,14.3%,7.77%,19.5%,-9.57%
N#Cc1ccc(CN2CCC(c3ccnn3CCO)CC2)cc1,-4.87%,10.5%,-3.54%,2.96%,0.654%,-1.8%,-4.48%,3.68%,7.39%,23.5%,-1.9%
Cc1ccc(CN2CC[C@H]3[C@@H]2CCC(=O)N3CCN2CCCC2)s1,-1.28%,10.7%,8.56%,-12.2%,-8.27%,-3.03%,10.5%,7.46%,-3.19%,1.28%,-2.35%
Cc1nc2ccnn2c(C)c1CCC(=O)N1CCN(C2CC2)CC1,-4.83%,18.4%,9.42%,-13.6%,-7.38%,0.719%,10.9%,7.93%,4.43%,13.6%,-7.28%
O=C(O)C1(Cc2cc(-c3ccc(F)cc3F)no2)CCOCC1,-4.49%,4.05%,11%,-5.88%,-8.3%,-9.51%,14.2%,6.33%,-4.3%,-1.3%,-7.79%
c1cncc(COCC2CN(Cc3ccco3)Cc3ccnn3C2)c1 (configuration not stated),-3%,13.5%,-6.55%,4.29%,-0.0978%,6.2%,5.06%,9.51%,7.53%,13.6%,-2.33%
Cc1cccc2c1cnn2CCCNC(=O)CCCC(=O)O,-1.56%,5.2%,4.98%,7.89%,4.42%,-112%,0%,2.46%,4.3%,16.1%,-2.54%
CCCn1ncc(CN2C[C@@H]3CCCN3C[C@@H]2CCSC)c1C,0.712%,9.46%,3.26%,-4.09%,-5.93%,-3.02%,19.5%,8.73%,3.23%,6.49%,-15%
CC(C)Cc1cc(C(=O)N2CCCC(n3cncn3)C2)[nH]n1 (configuration not stated),-1.38%,11.4%,6.88%,-0.206%,1.33%,10.1%,2.4%,0.485%,5.21%,12.7%,-22.3%
Cc1cc(C(=O)N2CCCC(n3ccnc3C)C2)c(C)s1 (configuration not stated),-3.98%,-5.26%,5.18%,-0.508%,6.52%,0%,1.44%,13.2%,1.06%,2.6%,-2.55%
